The supplement of paper PMC12494721
Counter-ions that a name gives are not always drawn.

system: Clostridium sporogenes DSM 1664; test: growth (OD595) fold change vs plate DMSO controls (fold change (ratio)); higher = more growth; conditions: incubation time: 27 h, anaerobic, 37 °C
How it was run: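 Growth is calculated as fold change against the median of the DMSO control wells on each plate. Readings at 595 nm from anaerobic mGAM cultures (96-well, 27 h, 37 °C) were blank-subtracted, background-corrected with 20 µM compound solutions in water, and converted to OD by a calibration factor of 5. Fold changes above 1.5 were recorded as NA, and results are means of 2 biological replicates.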

SMILES	growth
CC(C)C(=O)Nc1ccc([N+](=O)[O-])c(C(F)(F)F)c1 [Flutamide] (20 µM)	0.955
Cc1ccc2c([nH]c(=O)c3c(=O)cc(C(=O)OCCC(C)C)oc32)c1C [Repirinast] (20 µM)	1.15
CCCCc1oc2ccccc2c1C(=O)c1cc(I)c(OCCN(CC)CC)c(I)c1 [Amiodarone hydrochloride] (20 µM)	1.17
NCc1ccc(S(N)(=O)=O)cc1 [Mafenide hydrochloride] (20 µM)	1.13
CC[C@@H](CO)NCCN[C@@H](CC)CO [Ethambutol dihydrochloride] (20 µM)	0.97
Nc1c2ccccc2nc2ccccc12 [Aminacrine] (20 µM)	0.903
CC(C(=O)O)c1cccc(C(=O)c2ccccc2)c1 (stereo unspecified) [Ketoprofen] (20 µM)	0.99
CCOC(=O)[C@H](CCc1ccccc1)N[C@H]1CS[C@H](c2cccs2)CN(CC(=O)O)C1=O [Temocapril hydrochloride] (20 µM)	1.1
CC(COc1ccccc1)N(CCCl)Cc1ccccc1 (stereo unspecified) [Phenoxybenzamine hydrochloride] (20 µM)	0.887
CC1(C)OC(=O)NC1=O [Dimethadione] (20 µM)	0.999
c1cnc(N2CCN(Cc3ccc4c(c3)OCO4)CC2)nc1 [Piribedil] (20 µM)	0.986
O=c1[nH]c(=O)n(C2CCCO2)cc1F (stereo unspecified) [Tegafur] (20 µM)	1.08
Nc1ccc(S(=O)(=O)Nc2ncccn2)cc1 [Sulfadiazine] (20 µM)	0.978
Cc1onc(-c2c(Cl)cccc2Cl)c1C(=O)N[C@@H]1C(=O)N2[C@@H]1SC(C)(C)[C@@H]2C(=O)O [Dicloxacillin sodium salt hydrate] (20 µM)	0.000771
CN(C)CCC=C1c2ccccc2C=Cc2ccccc21 [Cyclobenzaprine hydrochloride] (20 µM)	0.862
C#C[C@]1(O)CC[C@H]2[C@@H]3CCc4cc(O)ccc4[C@H]3CC[C@@]21C [Ethinylestradiol] (20 µM)	1.22
CN1CC(O)c2cc(N=NC(N)=O)c(O)cc21 (stereo unspecified) [Carbazochrome] (20 µM)	0.927
C[C@@H](O[C@H]1OCCN(Cc2n[nH]c(=O)[nH]2)[C@H]1c1ccc(F)cc1)c1cc(C(F)(F)F)cc(C(F)(F)F)c1 [Aprepitant] (20 µM)	1.21
CCOC(=O)c1c(N)sc2c1CCN(Cc1ccccc1)C2 [Tinoridine hydrochloride] (20 µM)	1.15
C/C(=C1\CCOC(=O)S1)N(C=O)Cc1cnc(C)nc1N [Cycotiamine] (20 µM)	0.964
CCN1CCN(C(=O)N[C@@H](C(=O)N[C@@H]2C(=O)N3[C@@H]2SC(C)(C)[C@@H]3C(=O)O)c2ccccc2)C(=O)C1=O [Piperacillin sodium salt] (20 µM)	0
CN1CCN2c3ccccc3Cc3ccccc3C2C1 (stereo unspecified) [Mianserine hydrochloride] (20 µM)	0.914
O=C(Oc1cccc2cccnc12)c1ccccc1 [Benzoxiquine] (20 µM)	1.09
Cc1cc(=O)n(-c2ccccc2)n1C [Antipyrine] (20 µM)	1.04
O=C1c2cccc(O)c2C(=O)c2c(O)cccc21 [Danthron] (20 µM)	0.931
Cc1c(Nc2ncccc2C(=O)O)cccc1C(F)(F)F [Flunixin meglumine] (20 µM)	0.944
